TTR transcr act: TTR transcription activators in neuroblastoma reporter cells, primary screen, cell-based, luminescence, SH-SY5Y, TTR promoter Gaussia luciferase. 100% = recombinant luciferase protein wells. activation, % at 16.7 µM. hit rate 1.3% among 92,000;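 active = activation above the mean of all tested compounds plus 3 SD, cut at about 9.5% in these data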;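 also: cells exposed to compounds for one day before reading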
HuH7 TTR inh: TTR promoter reporter inhibitors in hepatoma cells, counter-screen for TTR transcription activator project, cell-based, luminescence, HuH7 hepatoma | hit rate 4% among 1,100 | shares compounds with TTR transcr act | inhibition, % at 16.7 µM | HuH7 TTR promoter-Gaussia luciferase reporter;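 active = average inhibition above the solvent-only control wells' mean plus 3 SD, cut at about 15% in these data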;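 also: inhibitors lower well luminescence so higher value means more inhibition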
TTR up confirm: TTR transcription activators, retest, confirmation, cell-based, luminescence, SH-SY5Y, triplicate | shares compounds with TTR transcr act | SHSY5Y TTR promoter Gaussia luciferase; 100% = purified Lucia enzyme wells, no cells | activation, % at 16.7 µM | 1,100 tested, under 10 active | AID 1117280, 2014;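 active = mean activation above a set limit taken from the earlier primary screen, cut at about 11% in these data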
Numbers stand for hits; i = inactive. The full list was thinned out, with hits kept by preference.

SMILES	TTR transcr act	others
Cc1ccn(C)c(=N)c1	i
O=C(CSc1nc2ccccc2n1-c1ccccc1)NCC1CCCO1 (centres undefined)	i
C[C@H]1[C@@H](NCc2ccccc2)CC[C@@]23CCCN2C(=O)CCC[C@@H]13	i
Cc1ccc([C@H]2C(C(=O)O)=CC[C@@H](c3ccc(Cl)cc3)N2S(=O)(=O)c2ccc(C)cc2)cc1	i
O=C(O)CN1C(=O)C2C3CCC(C3)C2C1=O (centres undefined)	i
COC(=O)c1sccc1NC(=O)Nc1cccc(OC)c1	10.0	HuH7 TTR inh=i;TTR up confirm=i
COc1ccc(C2=Nn3c(nnc3-c3ccc(OC)cc3)SC2)cc1	i
COc1cccc(N2C(=O)C3NN=C(C(=O)CN4C(=O)c5ccccc5C4=O)C3C2=O)c1 (centres undefined)	18.1	HuH7 TTR inh=i;TTR up confirm=i
C#CCOCCOCCOCCNc1nc(N2CCN(C(=O)[C@H]([C@@H](C)O)n3cc(CCCCN)nn3)CC2)nc(N2CCN(C(=O)[C@H]([C@@H](C)CC)n3cc(CCCN=C(N)N)nn3)CC2)n1	i
COC(=O)[C@]1(C)N[C@H](CN(C)C(=O)Nc2ccc(C(F)(F)F)cc2)[C@@H]2C(=O)N(C)C(=O)[C@@H]21	i
COc1ccc(-c2cc(C(F)(F)F)n3nc(C)cc3n2)cc1	14.2	HuH7 TTR inh=i;TTR up confirm=i
COc1cccc(N(C)C(=O)[C@@H](C2CC2)[C@@H](O)c2ccc(Cl)cc2)c1	i
CC[C@]12c3[nH]c4cc(CCC(=O)N(C)C)ccc4c3CCN1C(=O)[C@@H](CC(=O)NCc1ccc(OC)c(OC)c1)C[C@@H]2C(=O)N1CCN(C(=O)C2CC2)CC1	i
CCOC(=O)[C@]12CCCC=C1N(CCCOC)C(=O)[C@@H]2CC(=O)N1CCSCC1	i
CCOC(=O)[C@]12CCCC=C1N(CCCOC)C(=O)[C@@H]2CC(=O)N1CCCCC1	i
CCOC(=O)c1cc2cc(F)ccc2nc1C	23	HuH7 TTR inh=i;TTR up confirm=i
NC(=O)NCc1ccc(F)cc1	i
Cc1cccc(CN[C@@H]2CC[C@@]34CCCN3C(=O)CCC[C@H]4C2)c1	i
O=C(Nc1ccc(F)cc1)OCc1cn(Cc2ccc(F)cc2F)nn1	i
COC(=O)[C@@H](CC(C)C)CP(=O)(OC)[C@@H](C)NC(=O)OCc1ccccc1 (some centres undefined)	i
CC(C)C(=O)Nc1cccc(-c2nc3ncccc3o2)c1	15	HuH7 TTR inh=i;TTR up confirm=i
Cc1cc(C)c(C)c(OCC(=O)O/N=C(\N)c2ccccn2)c1	10	HuH7 TTR inh=i;TTR up confirm=i
O=C(CC[C@H]1O[C@@H](n2ccc(=O)[nH]c2=O)[C@H](O)[C@@H]1O)N[C@@H](Cc1ccccc1)C(=O)NCc1ccccc1	15.0	HuH7 TTR inh=i;TTR up confirm=i
COc1ccc2c(C(c3ccccc3O)C3CCCN3S(=O)(=O)c3ccc(C)cc3)cn(C)c2c1 (centres undefined)	i
Cc1cccc(C)c1OCC(=O)Nc1ccncc1	i
SMILES	TTR transcr act	others
Cc1ccccc1C(=O)n1ccc2ccc(-c3ccc4ccn(Cc5ccc(C#N)cc5)c4c3)cc21	i
COc1ccc(Cc2nnc(NC(=O)c3cccs3)s2)cc1OC	15.1	HuH7 TTR inh=i;TTR up confirm=i
O=[N+]([O-])c1cccc(NC(=S)N2CCOCC2)c1	i
COc1ccc(CNC(=O)O[C@H]2CC[C@@]34CCCN3C(=O)CCC[C@H]4C2)cc1OC	i
CN(C)CCCNC(=O)c1cc(C(=O)Cc2ccccc2)c[nH]1	21	HuH7 TTR inh=i;TTR up confirm=i
CC1(C(=O)Nc2ccc3ccccc3c2)CCC(=O)N1CC(F)(F)F (centres undefined)	13	HuH7 TTR inh=i;TTR up confirm=i
Cc1cc(C)n(C(=O)CNC(=O)C(c2ccccc2)c2ccccc2)n1	i
Cc1ccc(S(=O)(=O)N2CCCCC2)cc1NC(=O)Cn1c(=O)cnc2ccccc21	i
COc1cccc(C(=O)Nc2nnc(Cc3ccc(OC)c(OC)c3)s2)c1	i
O=C(COC(=O)c1cccc(F)c1)Nc1cccnc1Cl	i
Cc1ccc2nc(SCC(=O)NC3CC3)[nH]c2c1	i
CC(=O)N1CCN(S(=O)(=O)c2ccc(Cl)cc2F)CC1	i
O=C(/C=C\c1ccco1)NC(=S)Nc1ccccc1O	i
C[C@H]1[C@@H](OC(=O)NCc2cccs2)CC[C@@]23CCCN2C(=O)CCC[C@@H]13	i
Cc1cc2nc3ccc(N(C)C)cc3nc2cc1N	i
CCOC(=O)Cc1csc(NC(=O)CCCC(=O)O)n1	i
Cc1cccc2cc(C(c3nnnn3C(C)(C)C)N(Cc3ccco3)CC3CCCO3)c(=O)[nH]c12 (centres undefined)	i
COC(=O)c1cccc(NC(=O)c2cccc([N+](=O)[O-])c2)c1	i
C[C@H]1[C@@H](NC(=O)c2ccc(Cl)cc2)CC[C@@]23CCCN2C(=O)CCC[C@@H]13	i
Cc1cc(NC(=O)C2CCCCC2)ncc1NC(=O)c1ccccn1	14	HuH7 TTR inh=i;TTR up confirm=i
CCOC(=O)C1=C(C)NC(=S)NC1c1ccc(OC(=O)c2ccco2)cc1 (centres undefined)	i
CC(CNC(=O)COC(=O)c1cccnc1Cl)c1ccccc1 (centres undefined)	i
O=C(O)c1ccc(COc2ccccc2/C=C2\NC(=O)N(Cc3ccc(F)cc3)C2=O)cc1	i
Cc1ccc(NC(=O)OC2CC3CC2[C@H]2CCCCN2[C@H]3Cc2ccccc2)cc1 (some centres undefined)	i
CN(/N=C/c1ccc([N+](=O)[O-])o1)c1ccccc1	i
SMILES	TTR transcr act	others
COc1ccc(Cc2nnc(NC(=O)c3ccc(OC(C)=O)cc3)s2)cc1OC	i
Cc1ccc(S(=O)(=O)NC[C@H]2CN(S(=O)(=O)c3ccc(C)cc3)[C@@H](Cc3ccccc3)CO2)cc1	i
CCOC(=O)C(Cc1ccc(O)cc1)NC(=O)CNC(=O)C(CC(C)C)NC(=O)OC(C)(C)C (centres undefined)	30	HuH7 TTR inh=i;TTR up confirm=i
Cc1ccc(CC(=O)NCc2ccc(F)cc2)cc1	i
S=C(Nc1ccccc1I)OC1CCC12CCC(c1ccccc1)CC2 (centres undefined)	i
CCc1[nH]nc(C(=O)NC2CCCc3c2cnn3-c2cc(C)cc(C)c2)c1C (centres undefined)	i
C/C(=N\Nc1cc(C)nc(-c2ccccc2)n1)c1cccc([N+](=O)[O-])c1	i
Cc1ccccc1Nc1nc(N)nc(CSc2nnc(C)n2C)n1	i
O=C(Nc1nc2ccccc2n1CCN1CCOCC1)c1ccc(COc2ccccc2Br)o1	i
CC(CCc1ccccc1)NC(=O)Cc1ccc(Br)cc1 (centres undefined)	i
O=C1N[C@H]2CC=C[C@H]2Nc2ccccc21	i
CC[C@]12c3[nH]c4cc(-c5ccco5)ccc4c3CCN1C(=O)[C@@H](CC(=O)NCc1ccc(OC)c(OC)c1)C[C@@H]2C(=O)N1CCN(C(=O)C2CC2)CC1	10	HuH7 TTR inh=i;TTR up confirm=i
CCCCCCC(=O)NC1CCCCN(Cc2ccc(Cl)cc2)C1=O (centres undefined)	i
COCCCNC(=O)C[C@@H]1C(=O)N(CCc2ccc(Cl)cc2)C2=CCCCC[C@]21C(=O)OC	i
Cc1ccc(C(=O)Nc2c(N)nc(SCC(=O)Nc3cc(C)on3)[nH]c2=O)cc1	i
Cc1ccc(NC(=O)OC2CC3CC2[C@H]2CCCCN2C3)cc1 (some centres undefined)	i
COc1ccc(-c2cc3c(c4c2ccn4C)C2CCC3C2)cc1 (centres undefined)	i
CCNc1nc(NC(C)CC)nc(Oc2ccc(OCC)nn2)n1 (centres undefined)	12.6	HuH7 TTR inh=i;TTR up confirm=i
Cc1ccccc1CN1CCCCC(NC(=O)c2cccc([N+](=O)[O-])c2)C1=O (centres undefined)	i
